From PubChem
Most compounds without a hit are left out; they make up all but 12% or so of the library.
BAZ2B inh = blocks human BAZ2B. AlphaScreen BAZ2B-H3K14Ac peptide displacement. AID 504333. Q9UIF8. Potency, µM (highest dose often 114 µM), without a hit: at the top dose activity change, negative = inhibition, usual class: inhibitors. 360,000 tested, 4.4% active; further: on the % scale 0 is the no-effect control and ±100 the full control effect; nearly all actives have a fitted effect of over 60% in size
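Protein-peptide AlphaScreen: BAZ2B 50 nM, b-H3K14Ac 50 nM, 1x PBS pH 7.4 + 0.01% Tween-20. Preincubation 30 min RT; cpd 30 min RT (top 110 uM); beads 20 min RT, light-protected.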
L3MBTL1 inh = inhibitors of human L3MBTL1; AlphaScreen L3MBTL1–H3K9me1 peptide binding; Potency, µM (highest dose often 57.1 µM), without a hit: top-dose activity, negative = inhibition, most hits filed as inhibitors; 230,000 tested, 0.66% active; AID 485360; further: on the % scale 0 is the no-effect control and ±100 the full control effect; nearly all actives have a fitted effect of over 60% in size
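L3MBTL1 50 nM + b-AHA-H3(1-15)K9me1 75 nM, 30 min RT; compound added, 30 min RT; streptavidin donor/Ni-chelate acceptor beads 10 ug/mL each final, 30 min RT dark; AlphaScreen read.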
Sfp inh = Sfp phosphopantetheinyl transferase inhibition; Q9F4F7; 310,000 tested, 3.5% active; Biochemical Sfp PPTase activity, qHTS; AID 1490; Potency, µM, without a hit: largest response in the series, negative = inhibition, most hits filed as inhibitors;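 further: the enzyme is Sfp with the accession as filed and its product quenches rhodamine fluorescence; 0% = enzyme reaction without inhibitor and -100% = no enzyme wells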
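With Hepes-Na pH 7.6 buffer containing 10 mM MgCl2, Sfp (15 nM) modified BHQ-2-YbbR (12.5 uM) using rhodamine-CoA (5 uM). Two reads 30 minutes apart at 525/598 nm yielded each well's rate.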
G9a inh = blocks human histone lysine methyltransferase G9a; Potency, µM (titrated, usually from 102 µM), for the others: at the top dose activity, negative = inhibition, hits mostly inhibitors; 350,000 tested, 8.8% active; G9a H3K9 monomethylation, AlphaScreen, 2 h; Q96KQ7; further: on the % scale 0 is the no-effect control and ±100 the full control effect; nearly all actives have a fitted effect of over 75% in size
Target sequence (Q96KQ7 913-1193 limits assumed): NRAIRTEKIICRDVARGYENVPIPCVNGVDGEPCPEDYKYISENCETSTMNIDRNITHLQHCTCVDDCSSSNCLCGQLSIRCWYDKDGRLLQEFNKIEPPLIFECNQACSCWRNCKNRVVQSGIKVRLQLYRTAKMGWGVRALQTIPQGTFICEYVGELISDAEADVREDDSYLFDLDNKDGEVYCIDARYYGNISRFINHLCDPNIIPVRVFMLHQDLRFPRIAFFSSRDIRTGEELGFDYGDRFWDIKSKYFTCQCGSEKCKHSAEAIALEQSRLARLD
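Step 1: enzyme (final 20 nM) with compound, 15 min RT. Step 2: substrate peptide 500 nM and SAM 20 uM, 2 h RT. Step 3: anti-H3K9me1 antibody and AlphaScreen beads, 10 min, then plate read.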
JMJD2A Tudor inh = inhibitors of human JMJD2A Tudor domain; 390,000 tested, 4.4% active; O75164; AlphaScreen JMJD2A-Tudor / H3K4me3 peptide binding; AID 504339; Potency, µM (doses to about 114 µM), for inactives: at the top dose activity change, negative = inhibition, most hits filed as inhibitors; further: on the % scale 0 is the no-effect control and ±100 the full control effect; nearly all actives have a fitted effect of over 50% in size
HP1b chromo inh = inhibitors of HP1-beta chromodomain binding to methylated histone tails | P83916 | AlphaScreen HP1-beta / biotin-H3K9me3 peptide binding | Potency, µM (titrated, usually from 114 µM), for inactives: at the top dose activity change, negative = inhibition, most hits filed as inhibitors | 390,000 tested, 0.56% active | AID 540317; further: nearly all actives have a fitted effect of over 70% in size
Target sequence (P83916 whole entry, looked up): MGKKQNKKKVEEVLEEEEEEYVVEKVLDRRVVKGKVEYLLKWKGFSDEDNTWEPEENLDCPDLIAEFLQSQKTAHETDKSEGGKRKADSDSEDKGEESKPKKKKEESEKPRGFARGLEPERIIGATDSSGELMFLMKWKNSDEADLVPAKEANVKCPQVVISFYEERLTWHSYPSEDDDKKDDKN
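HP1-beta protein (50 nM final) preincubated 30 min at room temperature with biotinylated H3(1-18)K9me3 peptide (50 nM) in PBS pH 7.4, 0.01% Tween-20, then compound added for 30 min. AlphaScreen streptavidin donor/nickel chelate acceptor beads (10 ug/mL final), 30 min dark, luminescence read.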
An asterisk follows results filed as active; u = inconclusive; x = not tested or not shown; [ ] = remark or other dose. The call rests on the fitted dose curve; in most records, active means well fitted curve in the direction sought with a large enough effect; inconclusive means small, poorly fitted or top-dose-only effect, or another doubt; inactive means no such curve, though single readings can be large; an effect the other way counts as inactive or inconclusive. Potency means the concentration at half of the fitted maximal effect.

SMILES	BAZ2B inh	L3MBTL1 inh	Sfp inh	G9a inh	JMJD2A Tudor inh	HP1b chromo inh
CC(Oc1ccc(Cl)cc1Cl)C(=O)NC(=S)N1CCc2ccccc21 (configuration not stated)	-22%	-29%	17%	28µM*	-34%	17%
C=CCn1c(C)cc(C2=NNC(=NC(C)(C)C)SC2)c1C	u	-4%	56µM*	u	u	-25%
CCOC(=O)c1ccc(NC(=O)c2c(NCc3cc(OC)ccc3OC)sc3c2CCC3)cc1	-13%	x	x	5µM*	-20%	29%
O=C1CNC(=O)/C(=C/c2ccco2)N1	-21%	35µM*	1%	-43%	12%	1%
CCCC1(C(=O)OCC)NC(c2ccc(N(C)C)cc2)C2C(=O)N(c3ccc(F)cc3)C(=O)C21 (configuration not stated)	-38%	x	16%	2.5µM*	-35%	-20%
O=S(=O)(Nc1ccc(Cl)cc1NS(=O)(=O)c1ccccc1)c1ccccc1	x	x	x	x	-26%	0%[57 µM]
CNc1nc(-c2ccc3c(c2)CCN3C(=O)c2ccccc2C)cs1	50µM*	-16%	u	22µM*	u	u
Cc1ccc(NC2=CC(=O)C(=O)c3ccccc32)cc1	40µM*	u	-19%	u	u	-29%
COc1ccc(Cc2nnc(NC(=O)c3c(-c4ccccc4)noc3C)s2)cc1OC	-7%	12%	-22%	40µM*	x	x
Cc1ccc(-n2c(N)c(C(=O)N3CCOCC3)sc2=S)cc1	-5%	-3%	-90%	u	u	-15%
COCCNc1nc(-c2ccc(OC)cc2)c(-c2ccc(OC)cc2)s1	71µM*	-15%	u	u	u	-3%
CCOC(=O)c1c(NC(=O)Cc2cccs2)sc2c1CCCC2	17%	-1%	32µM*	12%	13%	65%
Cc1c(NCc2ccncc2)cccc1C(=O)O	6%	-2%	16%	u	-24%	52%
CSc1nc(SCC(=O)O)c2sc3nc(-c4ccccc4)c4c(c3c2n1)CCC4	22µM*	-5%	-16%	18µM*	28µM*	u
CCN(CC)c1ccc(NS(=O)(=O)c2ccc3c(c2)CCCN3C(C)=O)c(C)c1	40µM*	x	x	11µM*	50µM*	-5%[57 µM]
COc1cccc(/C=N/n2c(SC)nnc2-c2ccccc2)c1O	u	-1%	-25%	8.9µM*	-31%	24%
CCC(=O)N1CCc2cc(Br)cc(S(=O)(=O)CCC(=O)N(CC)CC)c21	-1%	17%	13%	6%	-13%	25%
CCOc1ccc(NC(=O)Cn2cc(C(=O)c3ccc(CC)cc3)c(=O)c3cc4c(cc32)OCO4)cc1	-15%	x	x	-7%[59 µM]	-26%	16%
CCOC(=O)C(Cc1ccnc2ccccc12)=NO	x	x	x	x	-19%	7%[57 µM]
CCc1ccc(CNC(=O)c2ccc3c(c2)nc2n3CCOC2)cc1	5%	x	x	0%[59 µM]	-12%	21%[57 µM]
Cc1ccc(-n2ncc(C(=O)NCCN3CCc4ccccc4C3)c2C2CCNCC2)cc1C	0%[57.1 µM]	x	x	-29%[59 µM]	-23%	-6%
Cc1ccc(S(=O)(=O)N2CCc3nc(-c4ccccc4)c4c(c3C2)CO[C@@H](C)C4)cc1	x	x	-5%	x	x	x
O=C(NNc1ccccc1)Nc1cc(Cl)ccc1Cl	x	x	x	x	u	50µM*
Cc1ccccc1N1CC(O)(c2ccccc2)[N+]2=C1SCC2 (configuration not stated)	5%	9%	-20%	32µM*	-11%	59%
CC(=O)c1ccc(-c2ccc(/C=C(/Sc3n[nH]c(C)n3)C(=O)O)o2)cc1	u	u	10µM*	u	u	13%
SMILES	BAZ2B inh	L3MBTL1 inh	Sfp inh	G9a inh	JMJD2A Tudor inh	HP1b chromo inh
CC(C)Sc1ncc(Cl)c(C(=O)Nc2ccc(S(=O)(=O)N3CCCCC3C)cc2)n1 (configuration not stated)	8%	x	x	3%[59 µM]	-19%	60%
Cc1c(C(=O)N2CCN(S(=O)(=O)c3cccs3)CC2)oc2ccc(F)cc12	x	-7%	x	x	-14%	47%
COc1ccc(/C=C/C(=O)Nc2ccc(OC)nc2)cc1	-8%	8%	21%	21%	-8%	43%
Cn1c(=O)c2c(-c3ccc(Cl)cc3)n(Cc3ccc(Cl)cc3)cc2n(C)c1=O	-32%	x	x	-37%[59 µM]	-13%	6%
CCOC(=O)c1ccc(NC2=CC(=O)C(=O)c3ccccc32)cc1	u	-21%	50µM*	u	u	u
Cc1ccc(O)c(NS(=O)(=O)c2cccc3nsnc23)c1	45µM*	x	-6%	-31%[2.33 µM]	u	u
Cc1ccc(/C=N/NC(=O)c2cc(-c3ccc(C)o3)[nH]n2)cc1	-11%	x	21%	17%	-12%	4%
O=C(CSc1nccc(=O)[nH]1)N1N=C2/C(=C/c3ccco3)CCCC2C1c1ccco1 (configuration not stated)	x	-86%	10µM*	u	45µM*	u
COc1ccc(C(=O)N2CCC(C(=O)Nc3ccc(OC)c(OC)c3)CC2)cc1	x	26%	89µM*	-4%[59 µM]	-23%	33%
CC(C)(C)c1cc[n+](-c2[nH]c(=O)sc2/C=N/NC(=O)c2ccccc2[O-])cc1	-12%	x	-1%	79µM*	-26%	9%
CCOc1cccc(C2c3c(oc4cc(C)c(C)cc4c3=O)C(=O)N2c2nc(C)c(C)s2)c1 (configuration not stated)	1%[57.1 µM]	x	x	13%[59 µM]	-10%	21%
CCc1ccc(Nc2sc(C(=O)c3ccccc3)c(N)c2S(C)(=O)=O)cc1	u	x	x	-29%[59 µM]	u	13%
COC(=O)[C@@]1(Cc2ccc(OC)cc2)[C@H]2c3cc(C(=O)N4CCCC4)n(Cc4cc(F)cc5c4OCOC5)c3C[C@H]2CN1C(=O)c1ccccc1	x	x	12%	x	x	x
Cc1cc(=O)[nH]c(N/N=C/c2ccc(Cl)c([N+](=O)[O-])c2)n1	-8%	5%	-7%	x	-17%	48%
CCN(CC)CCCN1C(=O)C(O)=C(C(=O)c2ccco2)C1c1ccc(C)o1 (configuration not stated)	x	x	x	x	u	16%
CC1(C)Cc2nc3sc(C(=O)O)c(N)c3cc2CS1	x	x	-23%	50µM*	x	x
COc1cc(CN(C(=O)COc2ccccc2)c2ccccn2)cc(OC)c1OC	-1%	x	x	-1%[59 µM]	-12%	15%
CC(CNC(=O)C1CCN(C(=O)c2cc3sccc3n2C)CC1)c1ccccc1 (configuration not stated)	-17%	x	x	-8%[59 µM]	-5%	14%
OCC[C@@H]1C[C@H](O)[C@@H](O)[C@@]2(CCCc3ccccc3O2)O1	-18%	-2%	-6%	28µM*	-21%	45%
